Assay results as given in PubChem BioAssay (NCI).
The panel holds about 83,000 compounds, 20% with a hit somewhere; the sample as a whole holds those more often.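 Cell lines were cultured in 96-well plates, exposed to a single compound concentration, and assessed for percent growth 48 hours later.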 Unmarked numbers belong to inactive results. Activity calls are given as the source filed them. Rule for the calls: active = growth percent below 10; inactive = the rest.

Assays:
Assay in all cases: NCI-60 one-dose screen, 48 h (100 = growth as untreated, 0 = no growth, -100 = all killed)
Settings in all cases: 10 µM unless noted
[1] = test system: NCI-H23 lung
[2] = test system: NCI-H226 lung
[3] = test system: NCI-H322M lung
[4] = test system: HOP-62 NSCLC
[5] = test system: NCI-H460 lung
[6] = test system: HOP-92 NSCLC
[7] = test system: NCI-H522 lung
[8] = test system: A549/ATCC NSCLC
[9] = test system: 786-0 renal
[10] = test system: COLO 205 colon
[11] = test system: DU-145 prostate
[12] = test system: K-562 leukemia
[13] = test system: MALME-3M melanoma
[14] = test system: MDA-MB-231 breast
[15] = test system: RXF 393 renal
[16] = test system: SF-268 CNS
[17] = test system: SF-295 CNS
[18] = test system: SF-539 CNS
[19] = test system: UACC-257 melanoma
[20] = test system: M14 melanoma

SMILES | growth [1] | growth [2] | growth [3] | growth [4] | growth [5] | growth [6] | growth [7] | growth [8] | growth [9] | growth [10] | growth [11] | growth [12] | growth [13] | growth [14] | growth [15] | growth [16] | growth [17] | growth [18] | growth [19] | growth [20]
CCCCCN(CCCCC)CC(O)c1cc(Cl)ccc1OC (stereo not given) | 37.6% | 65.2% | 62.2% | 4.36% (active) | 15.4% | -6.26% (active) | 21.4% | 42.2% | 24.7% | 13.3% | 40.1% | 14.8% | 66.9% | 18.8% | 30.7% | 42.3% | 23.9% | 53.2% | 47.4% | 23.1%
CCC(=O)Nc1ccc(Cl)c(Cl)c1 | 96.5% | 102% | 93.5% | 93.7% | 111% | 76.8% | 84.7% | 92.5% | 91.1% | 107% | 115% | 97.6% | 102% | 92.2% | 101% | 105% | 98.3% | 92.4% | 102% | 103%
CN1CCCCC1C(C)(O)c1ccccc1 (stereo not given) | 106% | 99.7% | 101% | 92.9% | 107% | 98.6% | 89.9% | 92% | 95.1% | 114% | 111% | 114% | 97.6% | 112% | 116% | 101% | 96.2% | 93.6% | 96.5% | 92.9%
Cc1cc(C)c(CBr)c(C)c1 | 100% | 92.8% | 92.4% | 104% | 109% | 87.5% | 90.2% | 95.1% | 99.2% | 107% | 107% | 107% | 99.3% | 106% | 100% | 105% | 101% | 93.5% | 96.8% | 109%
C/C(=C\c1ccn(-c2ccc(N)c(F)c2)n1)[C@@H]1C[C@@H]2O[C@]2(C)CCC[C@H](C)[C@H](O)[C@@H](C)C(=O)C(C)(C)[C@@H](O)CC(=O)O1 | 30.4% | 50.9% | 25.7% | 38.1% | 15.9% | 53.2% | 18.7% | 26.5% | 25.3% | -8.2% (active) | -26% (active) | 10.5% | 46.3% | 19.6% | 0.639% (active) | 30% | 17.1% | -26.4% (active) | 68.7% | 13.3%
Clc1ccc(CSC(Cn2ccnc2)c2ccc(Cl)cc2Cl)cc1 (stereo not given) | 27.1% | 52.2% | 63.3% | 52.6% | 23.2% | -4.58% (active) | 34.6% | 27.5% | 34.2% | -55.2% (active) | 68.3% | 10.2% | 21% | 64.7% | 15.3% | 50.2% | 10.7% | 44.4% | 23.1% | 29.7%
O=C(CC1(O)C(=O)Nc2ccccc21)c1ccc(C(=O)NCC2CCC3(CC2)OOC2(CCCCC2)OO3)cc1 (stereo not given) | 50.4% | 63.6% | 88.9% | 63.8% | 77.1% | -53.6% (active) | 54.9% | 57.9% | -34% (active) | 80% | 76.3% | 39.6% | 56.1% | 67% | 98.1% | 82% | 76.2% | 81% | 67.1% | 85.7%
O=C(CCCCCNC1=CC(=O)c2ccccc2C1=O)NCCC[Te]c1ccccc1 | -12.9% (active) | -54.6% (active) | -8.86% (active) | -51% (active) | -45.3% (active) | -32.4% (active) | -18.5% (active) | -45.4% (active) | -48.5% (active) | -57% (active) | -11.6% (active) | 32.7% | -52.3% (active) | -39.8% (active) | 13.8% | -26.7% (active) | -32.5% (active) | -49.7% (active) | 2.91% (active) | -37.6% (active)
O=C1C2CCC1C(N1CCCC1)CC2 (stereo not given) | 105% | 95.9% | 92.5% | 101% | 103% | 85.5% | 94.9% | 97.8% | 98.4% | 107% | 107% | 98.8% | 94.7% | 110% | 104% | 102% | 95.5% | 95% | 93% | 101%
C#Cc1ccc2c(c1)C(c1ccccc1)=NCC(=O)N2C | 63.3% | 69% | 77.7% | 49.8% | 17.4% | 72.2% | 9.39% (active) | 53.6% | 59% | 15.8% | 70.1% | 15.6% | 74.5% | 50.8% | 83.8% | 58.8% | 25% | 41.4% | 68.5% | 18.5%
COc1ccc(-n2c(C)nc3cc(OC)c(OC)cc3c2=O)cc1OC | 101% | 99.1% | 97% | 102% | 106% | 103% | 101% | 98% | 102% | 99.5% | 105% | 104% | 62.3% | 116% | 118% | 97.2% | 100% | 96.2% | 102% | 106%
O=C1CN=C(c2ccc(Cl)cc2)c2sccc2N1 | 98% | 93.6% | 91.2% | 106% | 108% | 97.4% | 82.5% | 101% | 103% | 123% | 109% | 88.1% | 97.4% | 100% | 100% | 106% | 96.5% | 93.4% | 119% | 110%
CCOC(=O)[C@@H](C)C[C@H](Cc1ccccc1)NC(=O)c1csc([C@@H](C[C@H](C(C)C)N(C)C(=O)[C@@H](NC(=O)[C@H]2CCCCN2C)C(C)(C)C)OC(C)=O)n1 | 24.5% | 55.2% | 27.3% | 11.8% | 6.23% (active) | 28.5% | -40.3% (active) | 10.3% | 4.58% (active) | -75.6% (active) | 2.47% (active) | 5.06% (active) | 62.4% | -5.5% (active) | 23.8% | 24.9% | -8.4% (active) | -13.6% (active) | 41.7% | -14.6% (active)
O=[N+]([O-])c1cc([N+](=O)[O-])c(Cl)cc1Cl | -56.4% (active) | -59% (active) | 40.6% | -73.9% (active) | -45.8% (active) | -80.1% (active) | -69.6% (active) | 39.9% | -67.8% (active) | -75.7% (active) | -85.3% (active) | -9.49% (active) | -68.4% (active) | -86.5% (active) | -90.6% (active) | -80.2% (active) | -70.4% (active) | -83.2% (active) | -68.9% (active) | -96.8% (active)
COC(=O)[C@@H](C)C[C@H](Cc1ccccc1)NC(=O)c1csc([C@@H](C[C@H](C(C)C)N(C)C(=O)C2(NC(=O)[C@H]3CCCCN3C)CCC2)OC(C)=O)n1 | 18.6% | 48.7% | 43.6% | 18.8% | 4.21% (active) | 2.26% (active) | -13.8% (active) | 15.2% | 20.9% | -59.1% (active) | 2.83% (active) | 2.16% (active) | 67.1% | -13.6% (active) | 82.9% | 17.6% | 6.3% (active) | -10.9% (active) | 60.2% | 5.56% (active)
